Reference: the supplement of paper PMC10849652
About 7,900 targets were measured; listed, in parts, are those with a hit and a random draw of the rest. About 0.6% of all pairs of compound and target were hits.

compound: C1=CC=C(C=C1)C2=NC(=C(N2)C3=CC=NC=C3)C4=CC(=C(C=C4)Cl)O; test: log2 fold change, soluble protein after heating vs DMSO (PISA); higher = thermal stabilisation; K562 cells, 10 uM, 30 min; active = over 0.2 and 3.5 SD of the protein, either way, in both replicates (recomputed)
Method in brief: (§1)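 Thermal stability values are relative to control samples and come from duplicates. They are expressed as log2 fold changes. For measurement, K562 cells (2×10^6 cells/mL) received 10 μM compound for 30 min, and aliquots were heated for 3 min over 48°C-58°C, pooled, and extracted at 4°C in PBS with 0.5% NP-40. Soluble protein, the supernatant after 21,000xg for 90 min, was quantified by TMTpro 16plex LC-MS/MS with equalised channel sums.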

Chain of UniProt Q12894 (Q12894 whole entry, looked up): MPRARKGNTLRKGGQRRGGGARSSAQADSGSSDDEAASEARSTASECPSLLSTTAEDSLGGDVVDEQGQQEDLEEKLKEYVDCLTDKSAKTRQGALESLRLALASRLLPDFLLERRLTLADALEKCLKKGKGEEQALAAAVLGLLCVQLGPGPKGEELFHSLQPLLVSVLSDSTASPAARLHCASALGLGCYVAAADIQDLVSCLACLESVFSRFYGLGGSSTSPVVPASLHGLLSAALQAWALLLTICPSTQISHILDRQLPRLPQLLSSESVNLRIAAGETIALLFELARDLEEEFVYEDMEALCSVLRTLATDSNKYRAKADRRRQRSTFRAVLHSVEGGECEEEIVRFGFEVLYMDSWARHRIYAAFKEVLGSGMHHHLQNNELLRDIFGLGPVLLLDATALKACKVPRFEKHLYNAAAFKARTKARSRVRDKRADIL
Chain of UniProt Q8WUI4 (Q8WUI4 whole entry, looked up): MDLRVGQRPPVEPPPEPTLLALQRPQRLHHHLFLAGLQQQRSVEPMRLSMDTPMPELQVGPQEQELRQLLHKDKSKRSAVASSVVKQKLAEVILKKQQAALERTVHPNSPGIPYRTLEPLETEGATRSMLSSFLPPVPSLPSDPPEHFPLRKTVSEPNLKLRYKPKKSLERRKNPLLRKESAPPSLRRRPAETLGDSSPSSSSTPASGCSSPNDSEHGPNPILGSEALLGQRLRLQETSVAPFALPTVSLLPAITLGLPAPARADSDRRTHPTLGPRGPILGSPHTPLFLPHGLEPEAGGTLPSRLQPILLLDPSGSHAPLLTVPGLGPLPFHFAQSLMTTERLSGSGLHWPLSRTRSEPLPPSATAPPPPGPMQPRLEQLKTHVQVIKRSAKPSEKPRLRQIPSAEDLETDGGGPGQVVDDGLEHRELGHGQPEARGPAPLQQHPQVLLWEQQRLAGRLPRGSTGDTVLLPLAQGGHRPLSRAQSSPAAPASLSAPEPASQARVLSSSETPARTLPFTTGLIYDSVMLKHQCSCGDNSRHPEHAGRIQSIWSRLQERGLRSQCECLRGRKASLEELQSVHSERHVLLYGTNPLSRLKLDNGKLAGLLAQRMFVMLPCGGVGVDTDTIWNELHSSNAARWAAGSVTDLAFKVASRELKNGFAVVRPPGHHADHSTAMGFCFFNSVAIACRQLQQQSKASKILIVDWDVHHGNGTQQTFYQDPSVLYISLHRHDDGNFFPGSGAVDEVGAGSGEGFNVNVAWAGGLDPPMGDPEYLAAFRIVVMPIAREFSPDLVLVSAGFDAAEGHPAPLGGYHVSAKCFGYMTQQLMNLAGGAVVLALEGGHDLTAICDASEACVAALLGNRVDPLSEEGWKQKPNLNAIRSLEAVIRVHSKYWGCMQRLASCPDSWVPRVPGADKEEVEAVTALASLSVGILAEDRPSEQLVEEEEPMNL
Chain of UniProt P31150 (P31150 whole entry, looked up): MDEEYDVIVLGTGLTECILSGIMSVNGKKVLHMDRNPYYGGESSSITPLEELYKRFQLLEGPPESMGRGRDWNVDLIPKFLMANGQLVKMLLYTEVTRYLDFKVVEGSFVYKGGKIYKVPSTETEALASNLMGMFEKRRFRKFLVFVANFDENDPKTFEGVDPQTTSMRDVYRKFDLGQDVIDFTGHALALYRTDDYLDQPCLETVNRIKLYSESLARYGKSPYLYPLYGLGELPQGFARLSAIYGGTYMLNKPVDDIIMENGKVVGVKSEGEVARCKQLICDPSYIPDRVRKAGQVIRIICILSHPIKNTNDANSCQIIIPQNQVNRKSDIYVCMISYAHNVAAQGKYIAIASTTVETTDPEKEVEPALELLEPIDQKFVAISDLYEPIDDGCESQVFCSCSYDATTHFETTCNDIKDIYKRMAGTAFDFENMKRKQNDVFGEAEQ
Chain of UniProt P30711 (P30711 whole entry, looked up): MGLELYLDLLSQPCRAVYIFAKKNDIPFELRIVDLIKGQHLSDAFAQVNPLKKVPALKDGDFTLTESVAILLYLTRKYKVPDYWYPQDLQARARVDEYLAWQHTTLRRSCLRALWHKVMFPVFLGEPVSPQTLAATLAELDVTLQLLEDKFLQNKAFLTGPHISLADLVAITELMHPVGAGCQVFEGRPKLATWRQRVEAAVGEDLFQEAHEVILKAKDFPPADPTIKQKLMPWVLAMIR
Chain of UniProt P52597 (P52597 whole entry, looked up): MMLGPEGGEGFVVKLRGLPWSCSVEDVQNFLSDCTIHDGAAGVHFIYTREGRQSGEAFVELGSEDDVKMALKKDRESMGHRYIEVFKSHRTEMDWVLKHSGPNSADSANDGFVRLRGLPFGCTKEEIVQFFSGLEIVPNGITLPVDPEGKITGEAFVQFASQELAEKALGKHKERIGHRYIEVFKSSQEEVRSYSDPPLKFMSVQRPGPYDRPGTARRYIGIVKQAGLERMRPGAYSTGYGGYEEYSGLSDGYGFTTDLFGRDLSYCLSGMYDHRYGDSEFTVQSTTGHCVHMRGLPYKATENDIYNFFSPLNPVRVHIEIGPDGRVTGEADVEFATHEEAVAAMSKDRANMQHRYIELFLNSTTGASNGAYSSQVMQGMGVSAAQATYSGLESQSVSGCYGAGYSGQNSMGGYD
Chain of UniProt P49841 (P49841 whole entry, looked up): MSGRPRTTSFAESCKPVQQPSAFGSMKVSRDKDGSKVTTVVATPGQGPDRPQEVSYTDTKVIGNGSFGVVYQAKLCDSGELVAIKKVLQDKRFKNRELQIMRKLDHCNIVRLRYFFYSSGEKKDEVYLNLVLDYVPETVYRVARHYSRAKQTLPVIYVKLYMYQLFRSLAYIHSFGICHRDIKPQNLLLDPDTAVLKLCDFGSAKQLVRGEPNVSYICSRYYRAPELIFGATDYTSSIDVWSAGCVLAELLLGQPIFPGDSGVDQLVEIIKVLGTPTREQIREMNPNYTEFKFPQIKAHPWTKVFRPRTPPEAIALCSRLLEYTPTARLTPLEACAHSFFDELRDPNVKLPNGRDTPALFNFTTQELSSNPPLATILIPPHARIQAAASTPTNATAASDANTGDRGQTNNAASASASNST
Chain of UniProt Q53GQ0 (Q53GQ0 whole entry, looked up): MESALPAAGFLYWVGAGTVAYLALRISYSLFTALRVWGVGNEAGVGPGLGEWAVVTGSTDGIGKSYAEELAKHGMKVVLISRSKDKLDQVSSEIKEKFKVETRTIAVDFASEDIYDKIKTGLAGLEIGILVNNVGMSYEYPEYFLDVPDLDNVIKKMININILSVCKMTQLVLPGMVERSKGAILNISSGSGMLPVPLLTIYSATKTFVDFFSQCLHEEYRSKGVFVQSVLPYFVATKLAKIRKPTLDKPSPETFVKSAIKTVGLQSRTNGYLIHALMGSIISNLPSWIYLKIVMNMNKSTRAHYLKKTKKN
Chain of UniProt Q9NP66 (Q9NP66 whole entry, looked up): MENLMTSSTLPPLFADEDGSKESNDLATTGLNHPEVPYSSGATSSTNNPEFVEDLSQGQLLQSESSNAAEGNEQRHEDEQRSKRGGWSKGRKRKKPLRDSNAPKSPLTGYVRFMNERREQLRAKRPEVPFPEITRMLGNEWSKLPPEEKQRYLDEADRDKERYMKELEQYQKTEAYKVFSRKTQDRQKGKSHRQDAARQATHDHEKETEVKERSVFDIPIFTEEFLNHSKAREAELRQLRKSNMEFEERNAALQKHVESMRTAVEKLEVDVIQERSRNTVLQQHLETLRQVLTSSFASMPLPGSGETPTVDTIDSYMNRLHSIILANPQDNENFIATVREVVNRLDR
Chain of UniProt P06280 (P06280 whole entry, looked up): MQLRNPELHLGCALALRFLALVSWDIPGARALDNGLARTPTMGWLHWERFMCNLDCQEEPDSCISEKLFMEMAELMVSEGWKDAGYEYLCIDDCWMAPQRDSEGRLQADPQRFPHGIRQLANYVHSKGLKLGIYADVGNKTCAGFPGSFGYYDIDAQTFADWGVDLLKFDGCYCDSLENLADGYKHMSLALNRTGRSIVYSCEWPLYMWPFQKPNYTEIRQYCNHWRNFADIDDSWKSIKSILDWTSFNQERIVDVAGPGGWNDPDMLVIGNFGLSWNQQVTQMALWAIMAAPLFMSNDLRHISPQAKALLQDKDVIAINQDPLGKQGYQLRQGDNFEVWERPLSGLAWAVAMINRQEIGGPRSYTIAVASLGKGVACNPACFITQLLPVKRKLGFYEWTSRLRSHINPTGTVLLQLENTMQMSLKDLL
Chain of UniProt P22087 (P22087 whole entry, looked up): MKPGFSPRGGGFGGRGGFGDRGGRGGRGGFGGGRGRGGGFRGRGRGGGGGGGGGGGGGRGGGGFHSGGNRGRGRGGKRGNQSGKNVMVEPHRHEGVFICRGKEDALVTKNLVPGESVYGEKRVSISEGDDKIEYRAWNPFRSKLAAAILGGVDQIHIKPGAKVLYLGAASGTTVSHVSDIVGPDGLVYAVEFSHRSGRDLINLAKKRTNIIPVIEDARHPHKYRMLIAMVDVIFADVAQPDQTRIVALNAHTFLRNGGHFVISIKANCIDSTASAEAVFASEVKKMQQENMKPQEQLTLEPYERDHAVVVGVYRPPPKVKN
Chain of UniProt Q92769 (Q92769 whole entry, looked up): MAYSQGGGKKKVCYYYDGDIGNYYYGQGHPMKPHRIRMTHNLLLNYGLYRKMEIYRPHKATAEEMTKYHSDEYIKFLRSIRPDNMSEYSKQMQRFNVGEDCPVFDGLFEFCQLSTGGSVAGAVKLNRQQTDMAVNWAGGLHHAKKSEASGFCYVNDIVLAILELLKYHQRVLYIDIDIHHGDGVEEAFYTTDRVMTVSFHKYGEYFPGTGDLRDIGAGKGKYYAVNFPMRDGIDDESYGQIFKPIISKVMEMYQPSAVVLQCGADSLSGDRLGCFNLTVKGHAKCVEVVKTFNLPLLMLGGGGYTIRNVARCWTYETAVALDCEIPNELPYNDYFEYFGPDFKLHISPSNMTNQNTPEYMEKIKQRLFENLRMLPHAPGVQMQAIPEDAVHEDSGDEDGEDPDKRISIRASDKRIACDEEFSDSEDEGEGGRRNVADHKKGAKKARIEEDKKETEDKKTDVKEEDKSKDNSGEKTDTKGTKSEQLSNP
Chain of UniProt Q9H0R8 (Q9H0R8 whole entry, looked up): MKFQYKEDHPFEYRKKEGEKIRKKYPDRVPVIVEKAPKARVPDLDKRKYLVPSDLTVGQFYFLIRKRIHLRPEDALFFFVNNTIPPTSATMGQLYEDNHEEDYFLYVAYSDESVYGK

Target	log2 fold change
GSK3B isoform 2 (UniProt P49841)	0.095 (inactive)
GDI1 (UniProt P31150)	-0.021 (inactive)
HMGCR isoform 3 (UniProt P04035)	-0.033 (inactive)
FBL (UniProt P22087)	-0.099 (inactive)
HMG20A (UniProt Q9NP66)	0.429 (active)
HDAC2 (UniProt Q92769)	-0.011 (inactive)
GCLM (UniProt P48507)	-0.006 (inactive)
H1FX (UniProt Q92522)	0.033 (inactive)
HMGN1 (UniProt P05114)	-0.062 (inactive)
GDPD1 (UniProt Q8N9F7)	0.048 (inactive)
IFT74 (UniProt Q96LB3)	0.211 (inactive)
GLCCI1 (UniProt Q86VQ1)	-0.264 (inactive)
GSTP1 (UniProt P09211)	0.014 (inactive)
HNRNPF (UniProt P52597)	0.079 (inactive)
HSPA8 (UniProt E9PK54)	-0.211 (inactive)
GNPAT (UniProt O15228)	0.057 (inactive)
GTF2E1 (UniProt P29083)	0.025 (inactive)
H2AFX (UniProt P16104)	-0.087 (inactive)

Target	log2 fold change
FOXK1 (UniProt P85037)	-0.075 (inactive)
GABARAPL1 isoform 2 (UniProt Q9H0R8)	-0.001 (inactive)
HOOK3 (UniProt Q86VS8)	-0.002 (inactive)
FECH isoform 2 (UniProt P22830)	0.429 (inactive)
HPCAL1 (UniProt P37235)	-0.063 (inactive)
GOLPH3 (UniProt Q9H4A6)	0.051 (inactive)
HIST2H2BF isoform 2 (UniProt Q5QNW6)	-0.057 (inactive)
HDAC7 isoform 5 (UniProt Q8WUI4)	-0.037 (inactive)
HEXA (UniProt P06865)	-0.003 (inactive)
HDAC6 (UniProt Q9UBN7)	0.033 (inactive)
IFRD2 isoform 2 (UniProt Q12894)	-0.051 (inactive)
GSTT1 (UniProt P30711)	-0.044 (inactive)
H2AZ1 (UniProt P0C0S5)	-0.189 (inactive)
HSD17B12 (UniProt Q53GQ0)	0.027 (inactive)
GNAS (UniProt Q5JWF2)	0.02 (inactive)
GLA (UniProt P06280)	-0.034 (inactive)
GLUL (UniProt P15104)	-0.007 (inactive)

compound: C1=CC=C2C(=C1)C3=NNC4=CC=CC(=C43)C2=O; test: as above
Method in brief: as §1

Target	log2 fold change
GSK3B isoform 2 (UniProt P49841)	0.091 (inactive)
GDI1 (UniProt P31150)	-0.001 (inactive)
HMGCR isoform 3 (UniProt P04035)	-0.137 (inactive)
FBL (UniProt P22087)	-0.091 (inactive)
HMG20A (UniProt Q9NP66)	0.001 (inactive)
HDAC2 (UniProt Q92769)	-0.011 (inactive)
GCLM (UniProt P48507)	0.064 (inactive)
H1FX (UniProt Q92522)	0 (inactive)
HMGN1 (UniProt P05114)	-0.059 (inactive)
GDPD1 (UniProt Q8N9F7)	-0.018 (inactive)
IFT74 (UniProt Q96LB3)	-0.038 (inactive)
GLCCI1 (UniProt Q86VQ1)	-0.017 (inactive)
GSTP1 (UniProt P09211)	0.005 (inactive)
HNRNPF (UniProt P52597)	0.003 (inactive)
HSPA8 (UniProt E9PK54)	-0.095 (inactive)
GNPAT (UniProt O15228)	0.019 (inactive)
GTF2E1 (UniProt P29083)	0.039 (inactive)
H2AFX (UniProt P16104)	-0.049 (inactive)

Target	log2 fold change
FOXK1 (UniProt P85037)	0.61 (inactive)
GABARAPL1 isoform 2 (UniProt Q9H0R8)	0.02 (inactive)
HOOK3 (UniProt Q86VS8)	-0.036 (inactive)
FECH isoform 2 (UniProt P22830)	0.135 (inactive)
HPCAL1 (UniProt P37235)	0.002 (inactive)
GOLPH3 (UniProt Q9H4A6)	-0.007 (inactive)
HIST2H2BF isoform 2 (UniProt Q5QNW6)	-0.083 (inactive)
HDAC7 isoform 5 (UniProt Q8WUI4)	-0.171 (inactive)
HEXA (UniProt P06865)	-0.023 (inactive)
HDAC6 (UniProt Q9UBN7)	0.07 (inactive)
IFRD2 isoform 2 (UniProt Q12894)	0.118 (inactive)
GSTT1 (UniProt P30711)	-0.031 (inactive)
H2AZ1 (UniProt P0C0S5)	0.036 (inactive)
HSD17B12 (UniProt Q53GQ0)	0.064 (inactive)
GNAS (UniProt Q5JWF2)	0.011 (inactive)
GLA (UniProt P06280)	-0.032 (inactive)
GLUL (UniProt P15104)	-0.045 (inactive)
